Inhibition data for 91 molecules are collected here from PubChem BioAssay AID624330 (Southern Research Specialized Biocontainment Screening …, 2012).

In all, about 340,000 compounds went through this assay and about 2,100 (0.62%) were called active. Only a sample is shown. Results with a measured potency or affinity are listed apart. A number with no mark means an inactive call.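 How the source made its calls: active means first-screen hits whose inhibition reached a set limit at any dose in the follow-up dose series; inconclusive means inhibition above the set first-screen limit but never retested; inactive means the rest.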

Rac GTPase-activating protein 1 (Homo sapiens), sequence (Q9H0H5 whole entry, looked up): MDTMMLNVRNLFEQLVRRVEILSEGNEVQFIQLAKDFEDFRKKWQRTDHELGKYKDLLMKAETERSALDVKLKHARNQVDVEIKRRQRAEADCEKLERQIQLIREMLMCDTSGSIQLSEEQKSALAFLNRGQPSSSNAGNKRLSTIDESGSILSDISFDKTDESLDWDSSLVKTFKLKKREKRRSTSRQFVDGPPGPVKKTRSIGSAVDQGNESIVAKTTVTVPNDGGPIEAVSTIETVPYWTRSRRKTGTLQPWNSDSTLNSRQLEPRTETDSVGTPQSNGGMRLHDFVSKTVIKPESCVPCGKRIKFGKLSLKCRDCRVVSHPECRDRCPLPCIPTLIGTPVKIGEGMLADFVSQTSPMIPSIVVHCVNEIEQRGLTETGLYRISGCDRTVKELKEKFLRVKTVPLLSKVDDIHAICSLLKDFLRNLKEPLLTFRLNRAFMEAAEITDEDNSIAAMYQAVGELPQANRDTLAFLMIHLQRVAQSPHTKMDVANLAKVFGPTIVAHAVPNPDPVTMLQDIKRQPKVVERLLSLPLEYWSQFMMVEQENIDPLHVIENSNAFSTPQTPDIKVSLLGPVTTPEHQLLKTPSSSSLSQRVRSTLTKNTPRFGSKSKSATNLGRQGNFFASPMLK

The assay has as its target Rac GTPase-activating protein 1 (Homo sapiens) (UniProt Q9H0H5). Nature of the assay: blockers of MgcRacGAP-driven Rac1 GTP hydrolysis – biochemical, ADP Hunter fluorescence, primary and confirmatory, confirmation (AID 624330).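 Further: fluorescence reports GDP produced by GAP-driven GTP hydrolysis.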 To be noted: MgcRacGAP-stimulated Rac1 GTP hydrolysis, at 30 µM, active compounds read high, GST-tagged Rac1 F28L mutant substrate.
The term inhibition denotes the change of the read-out against control, counted positive when it falls. As for `CC(=O)c1ccc2ccccc2c1OC(=O)c1ccncc1`, the inhibition is 6.45%.

With `CSc1sc(-c2ccnc(SCC(=O)C(C)(C)C)n2)c2c1C(=O)CC(C)(C)C2`, the inhibition is 13.4%.

For the molecule `CCn1c(SCC(=O)Nc2ccc(F)cc2)nc2ccccc2c1=O`, the inhibition was 0.4%.

Consider `Cc1ccc(C(=O)N2CCC(C(=O)NCc3ccco3)CC2)cc1`, for which the inhibition was 5.06%.

For the molecule `COc1cc(OC)cc(C(=O)Nc2ncn[nH]2)c1`, the inhibition was 6.96%.

With `COc1ccc(/C=N/N2C(=O)c3ccccc3C2=O)cc1`, the inhibition is -3.67%.

As to `O=C1c2ccccc2C(=O)N1/N=C/c1ccc(O)c(O)c1O`, the inhibition was -97.2%.

`O=C1C2C3C=CC(CC3)C2C(=O)N1/N=C/c1ccc(O)cc1` (stereo unspecified): the inhibition is 1.46%.

Regarding `O=C1c2ccccc2C(=O)N1N=Cc1ccc2c(c1)OCO2`, the inhibition was 5.49%.

Turning to `COc1cc(/C=N/N2C(=O)C3C4c5ccccc5C(c5ccccc54)C3C2=O)ccc1O` (stereo unspecified), the inhibition was 4.88%.

As to `O=C1C2C3C=CC(CC3)C2C(=O)N1/N=C/c1ccccc1O` (stereo unspecified), the inhibition was 3.85%.

Take `CC(NC(=O)C1CC(=O)N(c2ccc3c(c2)OCCO3)C1)c1ccccc1` (stereo unspecified): the inhibition is 10.6%.

For the molecule `C/C(=N\NC(=O)C(c1ccncc1)N1CCOCC1)c1ccc(Br)cc1` (stereo unspecified), the inhibition was 5.86%.

Regarding `Cc1cccc(NC(=O)CN2C(=O)N/C(=C/c3cc(C)n(-c4cccnc4)c3C)C2=O)c1`, the inhibition is -10.6%.

Regarding `COc1ccccc1C(CNC(=O)c1cccc(S(=O)(=O)N2CCCc3ccccc32)c1)N(C)C` (stereo unspecified), the inhibition is 4.28%.

Consider `Cc1cc(C)nc(NS(=O)(=O)c2ccc(NC(=S)NC(=O)C(C)(C)C)cc2)n1`, for which the inhibition was 8.49%.

Turning to `CC(=O)N1CCc2cc(S(=O)(=O)NCCCOC(C)C)ccc21`, the inhibition was 2.11%.

Take `CC(=O)c1ccc(S(=O)(=O)N2CCC3(CC2)CC(=O)c2ccccc2O3)cc1`: the inhibition is 14.3%.

With `O=S(=O)(c1cccs1)N1CCN(c2ccccc2Cl)CC1`, the inhibition was 1.05%.

For the molecule `CC(=O)Nc1ccc(NC(=O)Cn2cnc3c(nnn3Cc3ccc(F)cc3)c2=O)cc1`, the inhibition was 1.41%.

Turning to `c1ccc2cc(OCCOCCOc3ccc4ccccc4c3)ccc2c1`, the inhibition was -0.76%.

`CN(C)CCOc1ccc2ccccc2c1`: the inhibition is 25.2%.

For the molecule `CC1=C(C)CC2(SC1)C(=O)N(c1ccccc1)N=C2N` (stereo unspecified), the inhibition is 15%.

For the molecule `CC[C@@H](C)[C@@H](C(=O)N1CCN(C(=O)OC(C)(C)C)CC1)n1cc(CCCCNC(=O)OC(C)(C)C)nn1`, the inhibition was 7.52%.

With `Cn1c(-c2ccc3c(c2)OCO3)cnc1NCc1ccccc1`, the inhibition was 30.7%.

As for `Cn1c(-c2ccc3c(c2)OCO3)cnc1NCc1ccc(Cl)cc1`, the inhibition is 27.4%.

Take `Cn1c(-c2ccc(F)cc2)cnc1NCc1cc2c(cc1[N+](=O)[O-])OCO2`: the inhibition was 27.6%.

Take `Cc1ccc(CNc2ncc(-c3ccc4c(c3)OCO4)n2C)cc1`: the inhibition is 30.1%.

Regarding `COc1ccc(-c2cnc(NCc3cc4c(cc3[N+](=O)[O-])OCO4)n2C)cc1`, the inhibition is 28.1%.

For `Cn1c(-c2ccc3c(c2)OCO3)cnc1NCc1cccc(O)c1`, the inhibition is 26.8%.

Regarding `COc1ccccc1N1CCN(S(=O)(=O)c2ccc(NC(C)=O)cc2)CC1`, the inhibition was 7.69%.

For the molecule `Cc1c(-c2ccccc2)nc2ccccc2c1C(=O)Oc1ccc([N+](=O)[O-])cc1`, the inhibition is -7.74%.

With `Cc1ccc(S(=O)(=O)N2CC3(O)CN(C(=O)OC(C)C)N(C(=O)OC(C)C)CC3(OC(=O)NC3CCCC3)C2)cc1` (stereo unspecified), the inhibition is 9.25%.

On to `CC(=O)Nc1ccc(S(=O)(=O)NNC(=O)c2ccc([N+](=O)[O-])cc2)cc1`, for which the inhibition is 1.83%.

With `COC(=O)CN1C(=O)C(O)(CC(=O)c2ccccc2)c2ccccc21` (stereo unspecified), the inhibition was 9.4%.

On to `CC(C)(C)OC(=O)NCCCCCNC(=O)c1nc[nH]c1C(=O)NCC(=O)OCc1ccccc1`, for which the inhibition is 5.97%.

In the case of `CCN(CC1COc2ccccc2O1)C(=O)CN1C(=O)NC(C)(c2ccccc2)C1=O` (stereo unspecified), the inhibition was 1.68%.

Turning to `NC(=O)c1ccc(NC(=O)COC(=O)c2cccc(Oc3ccccc3)c2)cc1`, the inhibition was -3.55%.

For the molecule `CCOCCCNC(=S)N1CCCN(c2nc3cc(C)ccc3cc2C#N)CC1`, the inhibition is 10.8%.

As to `COc1ccc(/C=N/NC(=O)c2ccc3c(c2)OCO3)cc1`, the inhibition was 7.95%.

On to `O=C(N/N=C/c1ccc2c(c1)OCO2)c1ccc2c(c1)OCO2`, for which the inhibition was 9.83%.

Take `COc1ccc(/C=C(/NC(=O)c2ccccc2)C(=O)N/N=C/c2ccc3c(c2)OCO3)cc1OC`: the inhibition is 4.26%.

In the case of `O=C(CNC(=O)c1ccc2c(c1)OCCO2)N/N=C/c1ccc(Cl)cc1`, the inhibition was 13.2%.

Take `CN(C)c1ccc(/C=N/NC(=O)CNC(=O)c2ccc3c(c2)OCCO3)cc1`: the inhibition is 14.6%.

Take `O=C(N/N=C/c1ccc2c(c1)OCO2)/C(=C/c1ccc2c(c1)OCO2)NC(=O)c1ccccc1`: the inhibition is -2.17%.

As for `COc1cccc(/C=N/NC(=O)CNC(=O)c2ccc3c(c2)OCCO3)c1O`, the inhibition was 8.24%.

Take `COc1ccc(/C=N/NC(=O)CNC(=O)c2ccc3c(c2)OCCO3)cc1OC`: the inhibition was 12.1%.

As for `CCOC(=O)C(NC(=O)c1ccc(OC)cc1)(Nc1cc(C)on1)C(F)(F)F` (stereo unspecified), the inhibition is 9.87%.

As to `Cc1ccccc1NC(=O)OCc1cccnc1Oc1ccc(Cl)cc1`, the inhibition was 10.3%.

Consider `C/C(=N\NC(=O)c1cc(C)oc1C)c1ccc2c(c1)OCO2`, for which the inhibition was 6.44%.

Consider `CN(C)CCCN(Cc1ccccc1)C(=S)Nc1cccc(C(F)(F)F)c1`, for which the inhibition is 3.49%.

With `Cc1ccc2c(c1)NC(=O)C(CC(=O)Nc1ccc(CN3CCC(C)CC3)cc1)O2` (stereo unspecified), the inhibition was 4.76%.

In the case of `Cc1[nH]c(N=Nc2ccccc2)nc1N=Nc1ccccc1`, the inhibition is 8.63%.

As for `Cc1ccccc1OCC(=O)Nc1ccccc1N1CCC(C)CC1`, the inhibition is 4.53%.

As for `O=C(C[n+]1ccc(-c2ccccc2)cc1)Nc1ccc([N+](=O)[O-])cc1`, the inhibition was 8.73%.

Consider `COC(=O)C1=C(C)N(Cc2ccccc2)C(=NCCCCO)N[C@H]1c1cccc(C(F)(F)F)c1`, for which the inhibition is 10.7%.

For `CC1(C)NS(=O)(=O)Oc2ccccc21`, the inhibition is 15.4%.

In the case of `O=C(NC1=NCCS1)C1CC(=O)N(c2ccc(F)cc2)C1` (stereo unspecified), the inhibition was 3.19%.

Take `Cc1nc2c(ncn2-c2ccccc2)c(=O)n1NC(=O)CN1CCOCC1`: the inhibition is 6.81%.

In the case of `COc1ccc(/C=C/C(=O)c2ccc3c(c2)OCO3)cc1OC`, the inhibition was 0.8%.

Take `COc1cc(/C=C/C(=O)c2ccc3c(c2)OCO3)cc(OC)c1OC`: the inhibition was 9.6%.

Turning to `COc1ccc(C(CC(=O)N2CCCCC2)c2c(OC)cc(OC)c3c(-c4ccccc4)cc(=O)oc23)cc1` (stereo unspecified), the inhibition was 5.73%.

For the molecule `COc1ccccc1N1CCN(C2CCCN(Cc3ccc(Cl)cc3)C2)CC1` (stereo unspecified), the inhibition is -6.75%.

For the molecule `Cc1ccc(C(C[N+](=O)[O-])c2c(N)n(C)c(=O)n(C)c2=O)cc1` (stereo unspecified), the inhibition was 5.58%.

Turning to `COc1ccc(Br)cc1C(C[N+](=O)[O-])c1c(N)n(C)c(=O)n(C)c1=O` (stereo unspecified), the inhibition was 10.7%.

As to `O=C1/C(=C/c2ccncc2)N=C2CCCCCN12`, the inhibition was 3.48%.

With `COc1ccc(/C=C2\N=C3CCCCCN3C2=O)cc1OC`, the inhibition is -1.04%.

On to `COc1ccc(/C=C2/N=C3CCCCCN3C2=O)cc1`, for which the inhibition was 4.99%.

For the molecule `COc1ccc(/C=C2/N=C3CCCCCN3C2=O)cc1OC`, the inhibition is 3.87%.

Take `COCCn1c(SCC(=O)c2cccc(OC)c2)nnc1-c1ccco1`: the inhibition is 13.4%.

For the molecule `CC(=O)Nc1ccc(NS(=O)(=O)c2c(Cl)cccc2Cl)cc1`, the inhibition is 5.14%.

As for `Cc1cc(C)n2c(SCC(=O)N(CC(C)C)c3c(N)n(CC(C)C)c(=O)[nH]c3=O)nnc2n1`, the inhibition is 5.05%.

On to `O=C(O)CCC(=O)Nc1cccc(C(=O)c2ccccc2)c1`, for which the inhibition is 8.75%.

Consider `COc1cccc(OC)c1OCCCN1CCC(Cc2ccccc2)CC1`, for which the inhibition is 28%.

For the molecule `OCc1ccccc1OCCCN1CCC(Cc2ccccc2)CC1`, the inhibition is 22.1%.

As for `N#CC1(NC(=O)CSc2nnc(Cc3ccccc3)o2)CCCCC1`, the inhibition is -4.91%.

Consider `CC1CC(C)CN(C(=O)c2ccc(CSc3nc4ccncc4[nH]3)cc2)C1` (stereo unspecified), for which the inhibition is 4.54%.

Regarding `COc1ccc(N2CCN(C(CNC(C)=O)c3ccc4c(c3)OCO4)CC2)cc1` (stereo unspecified), the inhibition was 11.6%.

Regarding `COc1ccc(C(=O)NCC(c2ccc3c(c2)OCO3)N2CCN(c3ccc(OC)cc3)CC2)cc1` (stereo unspecified), the inhibition was 7.8%.

As to `COc1ccc(C(CNC(=O)c2cc(F)c(F)c(F)c2F)N2CCOCC2)cc1` (stereo unspecified), the inhibition is 5.28%.

With `COc1ccc(C(CNC(=O)c2cc(C)oc2C)N2CCOCC2)cc1` (stereo unspecified), the inhibition is -3.27%.

Regarding `COC(=O)NCC(c1ccc2c(c1)OCO2)N1CCN(c2ccccc2)CC1` (stereo unspecified), the inhibition was 6.79%.

On to `COc1ccc(N2CCN(C(CNC(=O)C(C)C)c3ccc4c(c3)OCO4)CC2)cc1` (stereo unspecified), for which the inhibition is 26.1%.

As for `COc1cccc(CC(=O)OCC(=O)NC2(C#N)CCCCC2)c1`, the inhibition is 6.74%.

For `COc1ccc(N2CC(C(=O)OCC(=O)NCc3ccccc3)CC2=O)cc1` (stereo unspecified), the inhibition is -1.54%.

`C=CCn1c(SCC(=O)c2ccc(O)c(O)c2)nnc1-c1ccc(C)cc1`: the inhibition is 24.7%.

`C=CCn1c(SCC(=O)c2ccc(O)c(O)c2)nnc1-c1ccccc1OC`: the inhibition is 19.4%.

For `C=CCn1c(SCC(=O)O)nnc1-c1cccc(Cl)c1`, the inhibition was -7.04%.

As to `C=CCn1c(SCC(=O)c2ccc(O)c(O)c2)nnc1-c1ccc(OC)cc1`, the inhibition was 8.3%.

Regarding `O=C(COc1ccccc1F)NCc1nc2ccccc2[nH]1`, the inhibition was 10.2%.

As for `N#Cc1ccc(Cl)cc1NC(=O)COC(=O)[C@H](CCC(N)=O)NC(=O)c1ccc(F)cc1`, the inhibition was -1.8%.
